# The entries come from a sample that favours hits as a whole.
# USP2a inh = blocks human ubiquitin-specific protease USP2a. O75604. USP2 core, Ub-CHOP2 coupled fluorogenic reporter, 485/531. Potency, µM (top dose mostly 38.3 µM), inactives show at the highest dose activity change, negative = inhibition, most hits filed as inhibitors. 0.01% of 330,000 active;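 also: plate controls were DMSO wells for no effect and full inhibition by NEM control for full effect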
#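 Deubiquitinase activity read as fluorescence (485/531 nm) after Ub-CHOP2 cleavage activates the enterokinase reporter on its substrate; USP2 core 10nM, Ub-CHOP2 and substrate 25nM each, 30min compound preincubation then 60min RT; data normalized to NEM, curves fitted.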
# Eya2 phos inh = blocks the phosphatase activity of human Eya2; O00167; recombinant Eya2, OMFP fluorescence dephosphorylation (OMFP is methylfluorescein phosphate); Potency, µM (titrated, usually from 76.9 µM), without a hit: top-dose activity, negative = inhibition, most hits filed as inhibitors; 0.006% of 330,000 active; also: % is scaled to controls: 0 for no effect and ±100 for the full control effect
# Target sequence (O00167 whole entry, looked up): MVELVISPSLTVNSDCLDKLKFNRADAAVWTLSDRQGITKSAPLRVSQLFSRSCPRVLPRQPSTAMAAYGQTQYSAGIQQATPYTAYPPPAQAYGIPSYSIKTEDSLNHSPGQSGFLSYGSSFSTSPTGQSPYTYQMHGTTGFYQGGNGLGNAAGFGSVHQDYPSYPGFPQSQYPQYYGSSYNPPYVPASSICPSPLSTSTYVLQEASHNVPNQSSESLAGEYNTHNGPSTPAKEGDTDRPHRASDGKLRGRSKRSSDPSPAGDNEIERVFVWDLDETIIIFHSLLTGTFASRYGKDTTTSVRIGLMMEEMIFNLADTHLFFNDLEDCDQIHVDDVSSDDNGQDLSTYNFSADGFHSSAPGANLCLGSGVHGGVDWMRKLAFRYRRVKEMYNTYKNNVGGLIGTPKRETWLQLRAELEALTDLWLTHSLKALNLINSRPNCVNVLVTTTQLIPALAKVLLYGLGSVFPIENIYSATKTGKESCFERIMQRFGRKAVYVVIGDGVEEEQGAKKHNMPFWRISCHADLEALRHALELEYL
#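 Eya2 (0.2 uM) preincubated 10 min at ambient with compound, then OMFP substrate added at 50 uM; 10 min reaction in 50 mM HEPES pH 7.5, 50 mM NaCl, 5 uM MgCl2, 0.05% BSA, 1 mM DTT. Fluorescence read at Ex 485/Em 525 nm.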
# a7 integrin act = activates integrin-mediated alleviation for muscular dystrophy; alpha7betagal myoblasts, beta-gal FDG fluorescence, 48 h; AID 624291; 0.064% of 350,000 active; Potency, µM (highest dose often 38.3 µM), inactives show at the top dose activation, hits mostly activators;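 also: 100% = response of the positive control SU9516; nearly all actives have a fitted effect of over 60% in size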
#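 Alpha7betagal+/- myoblasts (passage 13) were plated 16-24 hr, then exposed to compounds (1:260 dilution of DMSO stock) for 48 hours at 37C. After MPER lysis, β-galactosidase reporter activity was read as FDG fluorescence (ex 480/em 540) after 30 minutes.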
# ClpP mod = qHTS Assay for Activators of ClpP; purified B. subtilis ClpP, FRET peptide cleavage, 20 min; Potency, µM (top dose mostly 57.5 µM), for inactives: at the top dose activity change, negative = active; 1.9% of 340,000 active; AID 651965, 2013; active = well fitted falling curve with a large enough effect; inconclusive = small, poorly fitted or top-dose-only effect; inactive = no such curve, though single readings can be large or run the other way; also: the source files actives as falling curves though it sought activators and does not explain the sign; nearly all actives have a fitted effect of over 65% in size
#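 ClpP 10 microg/mL final, pH 8 Tris/KCl buffer with BSA, glycerol, Tween-20; compound pinned in; FRET-FV substrate; RT 20 min; Ex320/Em430; ΔFRET vs ADEP 5.8 microM, DMSO, no enzyme.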
# p53 reactivator = mutant p53 re-activation in reporter cells | Potency, µM (top dose mostly 92.2 µM), inactives show top-dose activity change, positive = activation, hits mostly activators | H1299 p53-A138V BP100-luciferase reporter, luminescence, 24 h | AID 504706 | 0.063% of 320,000 active; also: % of control where 0% means no effect; nearly all actives have a fitted effect of over 45% in size
#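 H1299 (p53-null), stable ts p53-A138V + BP100-Luc; 1000 cells/well, Opti-MEM/10% FBS; cpd 4 pt, 1:5; 24 h, 37 deg C, 5% CO2; detection reagent 10 min RT; luminescence.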
# Mm-Cpn inhibitor = M. maripaludis TRiC chaperonin inhibition. 0.031% of 330,000 active. Potency, µM (top dose mostly 76.9 µM), without a hit: at the highest dose activity, negative = inhibition, hits mostly inhibitors. purified Mm-Cpn ATPase, ADP Transcreener TR-FRET; also: % is scaled to controls: 0 for no effect and ±100 for the full control effect; nearly all actives have a fitted effect of over 80% in size
#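 ATPase turnover read by TR-FRET ADP competition (Eu cryptate antibody/ADP-d2, 665/590 nm): 10uM ATP final, 25nM Mm-CPN final, 30 min 37degC after 10-min compound preincubation, pH 7.4 Tris/KCl/MgCl2/DTT buffer.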
# An asterisk follows results filed as active; ? = inconclusive; nt = no result shown; [ ] = another dose, or the depositor's remark. Unless noted, calls follow the shape of the dose curve; as a rule, active = well fitted curve in the direction sought with a large enough effect; inconclusive = small, poorly fitted or top-dose-only effect, or another doubt; inactive = no such curve, though single readings can be large; an effect the other way counts as inactive or inconclusive. Potency is read from the fitted curve at half-maximal effect.
SMILES,USP2a inh,Eya2 phos inh,a7 integrin act,ClpP mod,p53 reactivator,Mm-Cpn inhibitor
Cn1c(-c2ccccc2O)cc2ccccc21,-4.3%,-7.8%,6.5%,15.8µM*,26.5%,1.4%
COc1ccc2c(c1OC)CCC2=O,2.4%,0.7%,-23.6%,28.2µM*,4.7%,-1.5%
CCOc1ccccc1NC(=O)C(=O)NCC(c1cccnc1)N1CCN(c2ccccc2)CC1 (centres undefined),nt,nt,nt,0.6%,nt,nt
Fc1cccc(CNc2ncnc3ccc(-c4cccnc4)cc23)c1,5.0%,1.4%,nt,nt,nt,-0.8%
COc1ccc(NS(=O)(=O)c2ccc(C)c(C(=O)O)c2)cc1,-0.4%,-4.9%,11.6%,-2.7%,2.8%,-0.5%
O=C(Nc1ccc(Cl)cc1)C1CCN(c2nc3ccccc3n3cccc23)CC1,nt,nt,nt,28.2µM*,nt,nt
Cc1cc2ccccc2c[n+]1CC(=O)c1ccc(F)cc1,nt,nt,nt,4.2%,nt,nt
Cc1nc(SCC(=O)Nc2ccccn2)n[nH]1,1.2%,3.5%,-41.2%,nt,3.2%,2.8%
Cc1ccc(NC(=O)c2cnc(N3CCCCC3)c3ccccc23)cc1Cl,nt,nt,nt,31.6µM*,nt,nt
CCc1ccc(NS(=O)(=O)c2ccc3[nH]cc(C(=O)NCc4ccc(C)cc4)c(=O)c3c2)cc1,nt,nt,nt,-26.1%,nt,nt
Cc1ccc(-n2ncc3c(SCc4ccccc4)ncnc32)cc1,6.7%,2.2%,26.3%,22.4µM*,?,-0.8%
N#Cc1ccc(OCC(O)CS(=O)(=O)c2ccccc2)cc1 (centres undefined),1.3%,-4.7%,10µM*,-10.2%,-4.5%,-0.5%
S=C(Nc1ccccc1)Nc1nc2ccccc2n1CCOc1ccc(Br)cc1,3.6%,-8.5%,24.1%,-1.4%,22.4µM*,-25.8%
Cc1csc(NCC(=O)c2c(C)[nH]c3ccccc23)n1,nt,nt,nt,-13.6%,nt,nt
CS(=O)(=O)Nc1nc2n(n1)C(c1ccccc1)C=C(c1ccc(Br)cc1)N2 (centres undefined),?,10.8%,-10.2%,8.91µM*,-5.9%,-7.6%
CCCC(=O)Nc1cccc(OCc2cc(=O)n3cccc(C)c3n2)c1,nt,nt,nt,-8.1%,nt,nt
Cc1cc2c(cc1S(=O)(=O)N1CCN(c3cccc(C)c3C)CC1)OCCN2C,0.8%,-9.5%,8.8%,28.2µM*,nt,-0.5%
CC(=O)Nc1nc2n(n1)C(c1ccc(F)cc1)C=C(c1ccccc1)N2 (centres undefined),23.1%,0.1%,-8.4%,?,-4.6%,-8.4%
CCOc1cc(C2Nc3ccccc3C(=O)N2Cc2ccco2)ccc1OCc1ccccc1Cl (centres undefined),nt,nt,nt,4.2%,nt,nt
CCOC(=O)Cc1c(C)nc2cc(-c3ccc(C)cc3)[nH]n2c1=O,2.8%,-1.3%,-9.5%,15.8µM*,?,-0.4%
CCC1(C)CC(=O)N(c2ccc(C(=O)O)c(O)c2)C1=O (centres undefined),-2.4%,15.8%,17.0%,25.1µM*,4.8%,-0.9%
O=C(Cn1c2ccccc2c2nc3n(c(=O)c21)CCS3)Nc1ccccc1C(F)(F)F,-0.1%,-10.9%,12.5%,nt,-0.4%,-0.6%
Cc1cccc(N2CC(C(=O)OCC(=O)c3ccc(OC(=O)c4cccs4)cc3)CC2=O)c1C (centres undefined),-0.4%,-2.4%,-2.5%,31.6µM*,1.7%,0.3%
Nc1ccc(-c2nc3c(Cl)c(N)ccc3[nH]2)cc1,-0.4%,-0.7%,11.3%,28.2µM*,-8.5%,-27.7%
COCCOc1ccc(C(F)(F)F)cc1NC(=O)c1ccc(C(F)(F)F)cc1,-0.9%,-4.3%,30.3%,227.0%,-14.6%,-1.4%

# Source: PubChem BioAssay (National Center for Advancing Translational Sciences (NCATS))
